Bioassay records deposited in PubChem by several laboratories.
An excerpt weighted towards active compounds, which were near 5.4% of everything screened.
SMARCA2 activ: SMARCA2 (BRM) function activators, primary screen, cell-based, luminescence, high throughput; 370,000 tested, 1% active; AID 652017, 2013; MG213 cells, MMTV-luciferase reporter, dexamethasone, overnight; activation, % at 9.1 µM; in the data active means activation above about 7.8%;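 further: 0% = vehicle wells and 100% = reference activator wells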
Exocytosis inh: LAMP-1 surface exposure blockers, TALL-104 cells – cell-based, flow cytometry, MLPCN library, primary screen | TALL-104 LAMP-1 surface exposure; cells stimulated with thapsigargin and PMA | inhibition, % at 10 µM | 360,000 tested, 0.66% active;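 active means inhibition above about 55%, limit read from the data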
ALR H2O2 inh: inhibitors of human ALR sulfhydryl oxidase, primary screen, biochemical, H2O2 detection, HRP-luminol luminescence, single point | 290,000 tested, 3.8% active | purified ALR, DTT oxidation | FAD-linked sulfhydryl oxidase ALR (Homo sapiens), P55789 | inhibition, % (concentration not given with the values);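 active means mean replicate inhibition above about 79%, with every replicate also reaching it, limit read from the data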
MIN6 prolif: inducers of MIN6 beta-cell proliferation, primary screen, ATP luminescence, uHTS; 330,000 tested, 0.29% active; MIN6 cells proliferation, ATPlite luminescence, 48 h; cells starved in 0.2% serum; 100% = growth in 10% serum; AID 2380, 2010; proliferation, % at 10 µM;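 active means compounds whose signal lies at least 3.5 SD above the mean of all wells on their plate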;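 further: 0% = DMSO-treated cells in low-serum medium and 100% = 10% serum control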
JMJD2C inh: inhibitors of GASC-1 histone demethylase, primary screen, biochemical, fluorescence, DELFIA europium. Lysine-specific demethylase 4C (Homo sapiens), Q9H3R0. GST-JMJD2C(1-420) H3K9me3 demethylation. inhibition, % at 2.35 µM. 330,000 tested, 0.069% active;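 active means more than half of a compound's replicate wells show inhibition beyond 50%, single wells judged on their own value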;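 further: signal counts dimethyl H3K9 product captured on neutravidin plate; 0% = median of DMSO wells and 100% = 0.3 times that DMSO median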
PfM18AAP inh-1: PfM18AAP inhibitors, malaria aminopeptidase, primary screen, biochemical, QFRET, recombinant enzyme; M18 aspartyl aminopeptidase (Plasmodium falciparum 3D7); 290,000 tested, 1.2% active; H-Glu-NHMec fluorogenic cleavage; inhibition, % at 7.35 µM;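 active means inhibition above the campaign mean inhibition over all tested compounds plus 3 SD, cut at about 28% in these data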;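 further: 0% = plate median of test compound wells and 100% = 2 mM ZnCl2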
PfM18AAP inh-2: PfM18AAP inhibitors, malaria aminopeptidase, confirmation, biochemical, QFRET, recombinant enzyme, triplicate; shares compounds with PfM18AAP inh-1; H-Glu-NHMec fluorogenic cleavage; inhibition, % at 7.35 µM; 2,400 tested, 28% active; AID 2170, 2009;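 active means mean inhibition over replicate wells above the hit cutoff set for the earlier primary screen, cut at about 29% in these data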;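 further: 0% = median of test compound wells and 100% = 2 mM ZnCl2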
CTSL1 confirm: cathepsin L1 inhibitors, retest, confirmation, counter-screen for PFM18AAP inhibitor project, biochemical, QFRET, triplicate; shares compounds with PfM18AAP inh-1; purified cathepsin L1, Z-Leu-Arg-MCA fluorescence; inhibition, % at 5.96 µM; 2,400 tested, under 10 active;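 active means average inhibition across replicates above the hit cutoff set in the earlier primary screen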;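 further: 0% = median of test compound wells and 100% = Z-Phe-Ala-diazomethylketone 1 µM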
Target sequence (P07711 whole entry, looked up): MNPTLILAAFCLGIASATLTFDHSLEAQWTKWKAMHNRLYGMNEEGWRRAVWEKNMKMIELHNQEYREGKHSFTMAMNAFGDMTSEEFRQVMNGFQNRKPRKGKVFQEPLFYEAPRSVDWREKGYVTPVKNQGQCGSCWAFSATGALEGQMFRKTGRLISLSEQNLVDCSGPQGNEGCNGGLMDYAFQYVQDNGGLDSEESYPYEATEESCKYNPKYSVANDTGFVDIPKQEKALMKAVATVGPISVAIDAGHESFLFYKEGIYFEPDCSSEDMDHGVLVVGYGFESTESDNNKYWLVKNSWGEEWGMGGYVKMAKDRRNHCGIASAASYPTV
* = called active by the depositor; · = no result given; ! = not confirmed by another sample.

SMILES | SMARCA2 activ | Exocytosis inh | ALR H2O2 inh | MIN6 prolif | JMJD2C inh | PfM18AAP inh-1 | others
CC(C)(C)c1ccc(S(=O)(=O)N2CCC(C(=O)N3CCN(C4CCCCC4)CC3)CC2)cc1 | -5 | · | · | · | · | ·
COc1ccc(OC)c(/C=N/NC(=O)c2ccc3nc[nH]c3c2)c1 | -4 | -8 | -5 | 3 | -6 | 2
O=[N+]([O-])c1cc(C=Nc2cccc3c(O)cccc23)ccc1Cl | · | · | · | 0 | -2 | 39* | PfM18AAP inh-2=-29;CTSL1 confirm=-2
NC(=O)c1sc(=S)n(-c2ccc(Br)cc2)c1N | 1 | -4 | 95* | -3 | -12 | 38* | PfM18AAP inh-2=-41;CTSL1 confirm=0
Cc1nn(-c2ccc(F)cc2)c2nc(N)c(C#N)c(-c3cccs3)c12 | -1 | 0 | -15 | -4 | 0 | -10
CSc1ccc(C(=S)N2CCN(C(c3ccccc3)c3ccccc3)CC2)cc1 | -1 | 0 | -15 | -2 | 2 | 41* | PfM18AAP inh-2=-5;CTSL1 confirm=-1
COc1ccc(S[C@]2(C(=O)N3CCOCC3)CC(=O)N(P(=O)(OC)OC)[C@@H]2c2ccc(OC)cc2)cc1 | -1 | · | · | · | · | ·
Cc1ccc(OCc2nc3ccccc3n2C(C)C(=O)Nc2c(C)cccc2C)cc1 (configuration not stated) | 1 | -3 | · | · | · | ·
CC(=O)NNc1nc2ccccc2s1 | 0 | 1 | 43 | -2 | -3 | 51* | PfM18AAP inh-2=16;CTSL1 confirm=2
Nc1ccc(C(=O)O)c(O)c1 | -6 | 2 | -4 | -3 | 89 | 33*! | PfM18AAP inh-2=-23;CTSL1 confirm=-1
CCn1c(-c2cc(-c3cccc(OC)c3)nc3ccccc23)n[nH]c1=S | -2 | 6 | 63 | -2 | -1 | 13
COC(=O)c1cccc(-n2c(C)cc(O)cc2=O)c1 | 1 | · | · | · | · | ·
CN1c2ccccc2C(C)(C)[C@]12C=Cc1cc(O)ccc1O2 | -4 | -6 | 88* | -3 | 3 | 48* | PfM18AAP inh-2=-81;CTSL1 confirm=-5
COC(=O)[C@]12C[C@H](CC(=O)NCc3ccc(OC)c(OC)c3)C(=O)N(Cc3ccco3)C1=C[C@H](C(C)(C)C)O[C@@H]2C | -1 | · | · | · | · | ·
CC(C)(C)c1ccc(S(=O)(=O)N2CCC(C(=O)NCCC3=CCCCC3)CC2)cc1 | 2 | · | · | · | · | ·
Cc1ccc(C(=O)n2cnnc2N)cc1 | -1 | 3 | 42 | -1 | 5 | 41* | PfM18AAP inh-2=47*;CTSL1 confirm=-3
CCC(CO)Nc1cccc2c1S(=O)(=O)N(Cc1cn(Cc3ccc(C(F)(F)F)cc3)nn1)Cc1ccccc1O2 (configuration not stated) | 5 | · | · | · | · | ·
COCCNC(=O)Cn1cc(C(=S)N2CCCCC2)c2ccccc21 | -1 | -1 | -14 | -2 | 31 | 1
COc1ccccc1C(=O)NNC(=O)c1ccc(O)cc1 | -3 | 25 | · | · | · | ·
Cc1cc(NS(=O)(=O)c2ccc(NC(=O)CSc3nc4sc(C)c(C)c4c(=O)n3Cc3ccco3)cc2)nc(C)n1 | 3 | · | · | · | · | ·
O=C(O)c1ccc(NCc2cccs2)cc1 | -2 | -2 | -3 | -2 | 9 | 3
COc1ccc(-n2c(Cn3nnc4ccccc43)n[nH]c2=S)cc1 | -3 | 1 | · | 0 | -2 | 38* | PfM18AAP inh-2=11;CTSL1 confirm=0
Cc1ccccc1-c1ccc2c(c1)[C@@H]1C[C@H](N(C)S(=O)(=O)c3ccc(Cl)cc3)[C@H]([C@H](C)O)CN1CC2 | -6 | · | · | · | · | ·
COC(=O)C1=C(C(=O)c2ccc(C)cc2)C(c2ccc(O)c(OC)c2)n2nnnc2N1 (configuration not stated) | -2 | -5 | 28 | -2 | -5 | 60* | PfM18AAP inh-2=-26;CTSL1 confirm=-4
COc1cc2c(c(OC)c1OC)-c1ccc(N(C)CC(OC)OC)c(=O)cc1[C@@H](NC(C)=O)CC2 | 1 | -1 | -19 | -4 | 12 | 45* | PfM18AAP inh-2=-32;CTSL1 confirm=-5
